Test results as given in PubChem BioAssay (NCI).
About 83,000 compounds went through this panel and 20% of them were active in at least one assay; those are over-represented in the sample as a whole.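 Cell lines were cultured in 96-well plates, exposed to a single compound concentration, and assessed for percent growth 48 hours later.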 A number with no mark means an inactive call. Activity calls are given as the source filed them. Rule for the calls: active = growth percent below 10; inactive = the rest.

What was measured:
Experiment in all cases: NCI-60 one-dose screen, 48 h (100 = growth as untreated, 0 = no growth, -100 = all killed)
HCT-15 colon = details: 10 µM unless noted
HT29 colon = details: 10 µM unless noted
SNB-75 CNS = details: 10 µM unless noted
SNB-19 CNS = details: 10 µM unless noted
U251 CNS = details: 10 µM unless noted
PC-3 prostate = details: 10 µM unless noted
UACC-62 melanoma = details: 10 µM unless noted
LOX IMVI melanoma = details: 10 µM
SK-MEL-2 melanoma = details: 10 µM unless noted
EKVX NSCLC = details: 10 µM unless noted
SN12C renal = details: 10 µM unless noted
UO-31 renal = details: 10 µM unless noted
TK-10 renal = details: 10 µM unless noted
ACHN renal = details: 10 µM unless noted
CAKI-1 renal = details: 10 µM unless noted
A498 renal = details: 10 µM unless noted
CCRF-CEM leukemia = details: 10 µM unless noted
MOLT-4 leukemia = details: 10 µM unless noted
SK-MEL-5 melanoma = details: 10 µM unless noted
SK-MEL-28 melanoma = details: 10 µM unless noted

| SMILES | growth (HCT-15 colon) | growth (HT29 colon) | growth (SNB-75 CNS) | growth (SNB-19 CNS) | growth (U251 CNS) | growth (PC-3 prostate) | growth (UACC-62 melanoma) | growth (LOX IMVI melanoma) | growth (SK-MEL-2 melanoma) | growth (EKVX NSCLC) | growth (SN12C renal) | growth (UO-31 renal) | growth (TK-10 renal) | growth (ACHN renal) | growth (CAKI-1 renal) | growth (A498 renal) | growth (CCRF-CEM leukemia) | growth (MOLT-4 leukemia) | growth (SK-MEL-5 melanoma) | growth (SK-MEL-28 melanoma) |
| --- | --- | --- | --- | --- | --- | --- | --- | --- | --- | --- | --- | --- | --- | --- | --- | --- | --- | --- | --- | --- |
| Fc1ccc(NCCS)cc1 | 105% | 111% | 80.4% | 107% | 97.9% | 99.1% | 106% | 91.7% | 102% | 101% | 97.9% | 84.7% | 106% | 105% | 110% | 101% | 96.6% | 95.3% | – | – |
| Cc1ccccc1NC(=O)Cc1csc2[n+]1C(=O)/C(=C/c1ccc([N+](=O)[O-])cc1)S2 | 100% | 113% | 80.9% | 102% | 92.2% | – | 88.2% | 86.6% | 108% | 92.8% | 99.6% | 71.8% | 117% | 90.4% | 93.4% | 75% | 99.1% | 88.2% | 94.3% | 95.8% |
| O=C1/C(=C\c2ccc([N+](=O)[O-])cc2)CS(=O)(=O)C/C1=C/c1ccc([N+](=O)[O-])cc1 | -86.7% (active) | -57.7% (active) | -89.6% (active) | -96.3% (active) | -86.6% (active) | -81.6% (active) | -90.7% (active) | -82.8% (active) | – | -63.4% (active) | -41.1% (active) | -95.4% (active) | -99% (active) | -98.8% (active) | – | – | -31.6% (active) | -34.7% (active) | – | – |
| NCCCN(CCCN)CCCNCc1c2ccccc2c(CNCCCN(CCCN)CCCN)c2ccccc12 | 110% | 91.9% | 104% | 106% | 115% | 90.8% | 98.2% | 99.8% | 100% | 89.4% | 110% | 72.4% | 97.5% | 100% | – | 95.4% | 102% | 98.8% | 98.6% | – |
| NC(=Nc1nc(-c2ccccn2)cc2ccccc12)c1ccccn1 | 21.5% | 13.6% | 41% | 22.5% | 10.3% | 20.6% | 3.59% (active) | -5.24% (active) | 66.5% | 16.5% | – | 2.9% (active) | 31.5% | 8.11% (active) | 2.97% (active) | – | 0.348% (active) | -3.87% (active) | -79.4% (active) | – |
| O=C(Cc1ccccc1)C(F)(F)F | 107% | 112% | 92.4% | 109% | 97.8% | 96.3% | 104% | 96.5% | 107% | 99.1% | 103% | 93.7% | 103% | 106% | 89.8% | 102% | 98.4% | 82.7% | – | 99.2% |
| Nc1ccc(C(=O)/C=C/c2ccccc2)cc1 | 87% | 96.5% | 104% | 91.3% | 91.8% | 74.1% | 97% | 84.9% | 91.6% | – | 98.4% | 62.1% | 85.2% | 105% | 98.5% | 101% | 58.7% | 75.4% | 102% | – |
| CCCCOS(=O)(=O)c1ccccc1 | 102% | 104% | 85.9% | 103% | 104% | 101% | – | 97.1% | 99.9% | 108% | 100% | 99.8% | 106% | 103% | 93.2% | 128% | 110% | 166% | 117% | 126% |
| Oc1ccc(Cl)cc1Cc1cc(Cl)ccc1O | 13.7% | 86.3% | 48.3% | 41.5% | 34.8% | 23.9% | – | 42.9% | 5.31% (active) | 60.9% | 11.4% | 22.9% | 113% | – | 83.5% | 63.6% | 22.7% | 41.3% | 9.09% (active) | – |
| [Cl-].[Rh+3].c1ccc(-c2ccnc3c2ccc2c(-c4ccccc4)ccnc23)cc1.c1ccc(-c2ccnc3c2ccc2c(-c4ccccc4)ccnc23)cc1.c1ccc(-c2ccnc3c2ccc2c(-c4ccccc4)ccnc23)cc1 | 106% | 99% | 102% | 57.5% | 30.8% | 75.5% | 97.7% | 88.7% | – | 81.1% | 85.8% | 51.4% | 107% | 93.6% | 86.1% | – | 76.2% | 104% | -38.1% (active) | – |
| CCC(C)C(N)C(=O)NC(CC(N)=O)C(=O)NC(CC(C)C)C(=O)NC(CCCCN)C(=O)NC(C)C(=O)NC(CC(C)C)C(=O)NC(C)C(=O)NC(C)C(=O)NC(CC(C)C)C(=O)NC(C)C(=O)NC(CCCCN)C(=O)NC(CCCCN)C(=O)NC(C(=O)NC(CC(C)C)C(N)=O)C(C)CC (stereo not given) | 101% | 105% | 85.3% | 98.1% | 69.9% | 80.5% | 9.79% (active) | 101% | 115% | 91.2% | – | 97.4% | 106% | 87.3% | 85.3% | – | 83.8% | – | 3.42% (active) | – |
| O=C1C=CC(=O)N1C1CCCCCCCCCCC1 | 88.6% | 45.2% | 79.4% | 97.1% | 91.6% | 86.9% | 88.8% | – | 84.2% | – | 82.9% | 60.4% | 71.5% | 50.1% | 43.5% | 113% | -11% (active) | 6.51% (active) | 92.9% | 91% |
| CCCCCCC1N=C(N)N=C(N)N1c1cccc(Cl)c1 (stereo not given) | 84.2% | 17.9% | -0.752% (active) | 26.9% | 33.6% | 29.3% | – | 17.1% | 82.9% | 76.8% | 26.8% | 93.4% | 67.6% | 53.9% | 100% | 83% | 28.7% | 25.4% | 28.3% | 40% |
| COC(=O)[C@]1(C)CCC[C@]2(C)c3ccc(C(C)C)cc3C(=O)[C@@H](Br)[C@@H]12 | 69.6% | 76.2% | 80.4% | 98.3% | 91.1% | 86.8% | 90.6% | 79.7% | 103% | – | 96.1% | 69.5% | 102% | 92.6% | 89% | 109% | 70.9% | – | 90.4% | – |
| O=S(=O)(O)c1cnccn1 | 103% | 94.7% | 92.9% | 104% | 102% | – | 99.4% | 98% | 102% | 97.4% | 103% | 93.4% | 94% | 104% | 92.3% | 118% | 112% | 101% | 104% | – |
| O=[N+]([O-])c1ccc(C2N(Cc3ccc(Cl)cc3)CCN2Cc2ccc(Cl)cc2)cc1 | 84.9% | 73.3% | 74.1% | 96.7% | 87.6% | – | 102% | 96.9% | 101% | – | 90.7% | 48.5% | 80.5% | 81.6% | 72.7% | 88.4% | 83.5% | 80.3% | 88.8% | 96.3% |
| CCc1cnc2ccccc2c1/C=C/c1ccc(N(C)C)cc1 | 26% | 5.62% (active) | 43.4% | 41.1% | 26% | – | 25.3% | 43.7% | 30.3% | 62.4% | – | 44.6% | 57.1% | 60.3% | – | 34% | 32.9% | 33.9% | 46.6% | 59.9% |
